Among the data in PubChem BioAssay (NCATS) are Potency values, retold here.

Structures are written as SMILES. Records with an inconclusive call do not appear. Calls of active or inactive are those of the source.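 Rule for the calls: active = dose-dependent loss of cell ATP signal giving a full or clear fitted curve, ranked by lower potency value; inconclusive = weak partial curve or response only at the top dose; inactive = no loss of viability signal.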 Some results are limits rather than exact numbers.
Potency is the fitted concentration of half-maximal effect.

This assay in a line: Cell Viability - Jurkat (AID 426).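 Note: cells exposed to compound for 40 hours at 37 °C before ATP read.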 To be noted: qHTS. From the text:
NIH Chemical Genomics Center [NCGC]
NIH Molecular Libraries Screening Centers Network [MLSCN]
National Institutes of Environmental Health Sciences [NIEHS]
National Toxicology Program [NTP]
We have developed a 1536-well cell-based assay for quantitative high throughput screening (qHTS) against a number of cell lines to determine in vitro cytotoxicity of small molecules. This particular assay uses the Jurkat cell line (Clone E6-1) which is derived from the human T cell leukemia.
NCGC Assay Protocol Summary:
The CellTiter-Glo luminescent cell viability assay (Promega) is a homogeneous method to measure the number of viable cells in culture. The end point readout of this assay is based on quantitation of intracellular ATP, an indicator of metabolic activity, using the luciferase reaction. Luciferase catalyzes the oxidation of beetle Luciferin to oxyluciferin and light in the presence of ATP. The luminescent signal is proportional to amount of ATP present.
Using the CellTiter-Glo luminescent cell viability assay, the amount of cellular ATP was measured in the Jurkat cell line with complete culture medium following compound treatment for 40 hours. The assay was performed in opaque white Kalypsys 1536-well plates. In the screen, tamoxifen and doxorubicin were used as positive controls. Library compounds were measured for their ability to cause acute toxicity in the cell line, as reflected by a decrease in intracellular ATP levels, in a concentration-dependent manner. […] AC50 values were determined from concentration-response data modeled with the standard Hill equation.
qHTS protocol for CellTiter Glo Jurkat cellular assay
[Step] [Parameter] [Value] [Description]
1. Reagent; 5 uL; 5000 Jurkat cells/well
3. Controls; 23 nL; Tamoxifen 0.34 uM to 100 uM & Doxorubicin 0.02 nM to 100 uM
4. Time; 40 hr; 37 °C incubation
5. Reagent; 5 uL; CellTiter Glo reagent
6. Time; 20 min; Room Temperature
7. Detection; Luminescence; Viewlux plate reader
Keywords: cell viability, cytotoxicity, Jurkat cell line, luminescence, NTPHTS, NTPHTS_NCGC, NIEHS, EPA, DSSTox, MLSMR, MLSCN, NIH Roadmap, qHTS, NCGC
On the technique in general: qHTS replaces the single test concentration by a dilution series.
In the case of `O=C(O)CCC(=O)C(=O)O`, the Potency is > 92 µM (inactive).

Regarding `CCCCCCCC/C=C\CCCCCCCC(=O)O`, the Potency was > 92 µM (inactive). As for `CCOc1ccc2c(c1)C(C)=CC(C)(C)N2`, the figure is > 92 µM (inactive); as for `Nc1ccn([C@H]2CS[C@@H](CO)O2)c(=O)n1`, > 92 µM (inactive); as for `CC(C)=O`, > 92 µM (inactive).

Take `CCCCC/C=C\C/C=C\CCCCCCCC(=O)O`: the Potency was > 92 µM (inactive). To `IC(I)I` belongs > 92 µM (inactive). To `CC(O)CO` (stereo not given) belongs > 92 µM (inactive). As for `CC(C)(C)NC(=O)[C@@H]1C[C@@H]2CCCC[C@@H]2CN1C[C@@H](O)[C@H](Cc1ccccc1)NC(=O)[C@H](CC(N)=O)NC(=O)c1ccc2ccccc2n1`, the figure is 46.4 µM (active). For the molecule `O=S(=O)(O)O`, the Potency is > 92 µM (inactive).

For `O=CCCCC=O`, the Potency is 6.45 µM (active). `CCCCCCCC(=O)O`: the Potency was > 92 µM (inactive). To `CCOC(C)=O` belongs > 92 µM (inactive); to `Cc1ccccc1`, > 92 µM (inactive). As for `CC1=C2[C@@H]([C@H](C)CC[C@H]2/C=C(\C)C(=O)O)[C@H](O)C1`, the figure is > 92 µM (inactive).
